Reference: PubChem BioAssay AID1053122 (Broad Institute, 2014)
Potency and affinity values are given separately. Calls of active or inactive are those of the source.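 How the source made its calls: active means CTGF level falls with dose and the fitted half-maximal dose is at most twice the top valid dose; inconclusive means flat fit with 30 to 70% drop, or a poor fit; inactive means the rest.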

experiment: YAP1 pathway inhibition via CTGF transcript levels, dose response, cell-based, DLD1 colon cancer, RT-qPCR, cherry-pick (AID 1053122); conditions: DLD1 CTGF mRNA (YAP1 pathway), 24 h; series mostly up to 26 µM; CTGF expression fold change (lower = inhibition): at the top concentration

SMILES | CTGF expression fold change (lower = inhibition)
C[C@H]1CN([C@@H](C)CO)S(=O)(=O)c2ccc(-c3cncnc3)cc2O[C@@H]1CN(C)C(=O)NC1CCCC1 | 0.874 unspecified (inactive)
C[C@H]1CC=CC[C@@H](c2ccc(F)cc2)NC(=O)[C@H](Cc2ccccc2)N(C)C(=O)c2ccccc2O1 (mixture of isomers) | 0.44 unspecified (inactive)
Cc1ccc(S(=O)(=O)N[C@H]2C=C[C@H](CC(=O)NCc3ccc(Cl)c(Cl)c3)O[C@H]2CO)cc1 | 1.01 unspecified (inactive)
C[C@@H]1CN([C@@H](C)CO)C(=O)c2cc(NC(=O)Nc3ccccc3)ccc2O[C@@H](C)CCCCO[C@@H]1CN(C)C(=O)Nc1ccccc1 | 0.865 unspecified (inactive)
C[C@@H]1CN([C@@H](C)CO)C(=O)c2cc(C#Cc3ccccc3)cnc2O[C@@H]1CN(C)C(=O)c1ccccc1 | 0.83 unspecified (inactive)
COc1ccc([C@H]2C/C=C\C[C@@H](c3ccc4c(c3)OCO4)NC(=O)[C@@H](c3ccccc3)CC(=O)N2)c(OC)c1 | 2.12 unspecified (inactive)
CCC(=O)N1C[C@H](C)[C@@H](OC)CN(C)C(=O)c2cc(NC(=O)Nc3ccc(Cl)cc3)ccc2OC[C@@H]1C | 0.537 unspecified (inactive)
COc1ccc(S(=O)(=O)Nc2ccc3c(c2)C(=O)N([C@@H](C)CO)C[C@H](C)[C@@H](CN(C)S(=O)(=O)c2ccc(Cl)cc2)OCCCC[C@@H](C)O3)cc1 | 0.635 unspecified (inactive)
CCS(=O)(=O)Nc1ccc2c(c1)C(=O)N(C)[C@H]1CC[C@H](CC(=O)N3CCN(C)CC3)O[C@H]1CO2 | 0.968 unspecified (inactive)
O=C(CC1CC1)N1CC(=O)N2[C@H](CO)[C@@H](c3ccc(C#Cc4cccc(F)c4)cc3)[C@H]2C1 | 0.722 unspecified (inactive)
CC(C)(C)[S@](=O)N1Cc2cc(C(=O)NCc3ccccn3)nc(-c3cccc(-c4ccccc4F)c3)c2[C@@H]1CCO | 0.92 unspecified (inactive)
C[C@H](CO)N1C[C@H](C)[C@H](CN(C)Cc2ccc(Oc3ccccc3)cc2)OCc2ccccc2-c2ccccc2C1=O | 0.56 unspecified [at 23.5 µM] (inactive)
NCC[C@H]1CC[C@@H](NC(=O)NC2CCCCC2)[C@H](CO)O1 | 0.998 unspecified (inactive)
COCC(=O)N1CC[C@@H]2[C@H](CO)Nc3ccc(C#Cc4ccc(F)cc4)cc3[C@@H]21 | 0.472 unspecified (inactive)
COc1ccccc1C(=O)Nc1ccc2c(c1)C(=O)N(C)C[C@H](OC)[C@@H](C)CN(C(C)=O)[C@@H](C)CO2 | 0.589 unspecified (inactive)
O=C(Nc1cccc(F)c1)N1CCCCN2[C@H](C1)[C@H](c1ccc(C#Cc3cccnc3)cc1)[C@@H]2CO | 0.636 unspecified (inactive)
O=S(=O)(c1ccccc1)N1CCCCN2[C@H](C1)[C@@H](c1ccc(C#CC3CCCC3)cc1)[C@@H]2CO | 0.972 unspecified (inactive)
C[C@H](CO)N1C[C@H](C)[C@@H](CN(C)S(=O)(=O)c2ccc([N+](=O)[O-])cc2)OCc2ccccc2-c2c(n(C)c3ccccc23)C1=O | 0.751 unspecified (inactive)
O=S(=O)(Cc1ccccc1)N1CC2(C1)[C@H](c1ccccc1)[C@H](CO)N2CC1CCCC1 | 0.538 unspecified (inactive)

SMILES | CTGF expression fold change (lower = inhibition)
C[C@@H]1CC=CC[C@@H](c2cccc(Cl)c2)NC(=O)[C@@H](Cc2ccccc2)N(C)C(=O)c2ccccc2O1 (mixture of isomers) | 0.488 unspecified (inactive)
CO[C@@H]1CN(C)C(=O)c2cc(NS(=O)(=O)c3ccccc3C)ccc2OC[C@@H](C)N(S(=O)(=O)c2ccccc2)C[C@H]1C | 0.761 unspecified (inactive)
CN(C)C(=O)c1ccc(-c2cccc(-c3nc(C(=O)NCc4ccccc4)cc4c3[C@@H](CCO)N([S@](=O)C(C)(C)C)C4)c2)cc1 | 1.62 unspecified (inactive)
COc1ccc(CN(C)C[C@H]2Oc3ccc(NC(=O)Nc4ccc5c(c4)OCO5)cc3CC(=O)N([C@@H](C)CO)C[C@H]2C)cc1 | 0.724 unspecified (inactive)
CC(C)(C)S(=O)N1Cc2cc(C(=O)NCc3ccc4c(c3)OCO4)nc(-c3cccc(-c4cccc(F)c4)c3)c2[C@@H]1CCO (stereo partly drawn) | 0.914 unspecified (inactive)
CNC[C@H]1Oc2c(NC(=O)Nc3cccc4ccccc34)cccc2C(=O)N([C@H](C)CO)C[C@@H]1C | 0.813 unspecified (inactive)
C[C@@H]1CN([C@@H](C)CO)C(=O)CCCn2nncc2CO[C@@H]1CN(C)C(=O)c1cc(-c2ccccc2)on1 | 0.826 unspecified (inactive)
COc1ccc2c3c(n(C)c2c1)[C@@H](CO)N(Cc1ccncc1)CC31CN(C(=O)Nc2cccc(F)c2)C1 | 0.843 unspecified (inactive)
CO[C@H]1CN(C)C(=O)c2cc(NC(=O)Nc3ccccc3F)ccc2OC[C@H](C)N(CCC(F)(F)F)C[C@@H]1C | 0.848 unspecified (inactive)
CCCNC(=O)N1[C@H](C#N)[C@@H](c2ccc(C#Cc3cccc(F)c3)cc2)[C@@H]1CO | 0.779 unspecified (inactive)
CS(=O)(=O)N1CC(=O)N2[C@H](C1)[C@@H](c1ccc(C#Cc3ccc(F)cc3)cc1)[C@@H]2CO | 0.547 unspecified (inactive)
C[C@@H]1CN([C@H](C)CO)C(=O)CCCn2nncc2CO[C@@H]1CN(C)C(=O)c1cc(-c2ccccc2)on1 | 0.625 unspecified (inactive)
C[C@@H]1CN([C@H](C)CO)C(=O)CCCn2nncc2CO[C@@H]1CN(C)Cc1cccc(C(F)(F)F)c1 | 0.647 unspecified (inactive)
COc1cccc(C#Cc2ccc3c(c2)O[C@@H](CN(C)C(=O)CN2CCOCC2)[C@@H](C)CN([C@@H](C)CO)S3(=O)=O)c1 | 1.13 unspecified (inactive)
COc1ccccc1C#Cc1ccc([C@H]2[C@H](CO)N3CCCCN(C(=O)C4CCC4)C[C@@H]23)cc1 | 0.394 unspecified (inactive)
Cc1ccc(S(=O)(=O)Nc2ccc3c(c2)C(=O)N([C@H](C)CO)C[C@@H](C)[C@H](CN(C)S(=O)(=O)c2cccs2)OCCCC[C@@H](C)O3)cc1 | 0.627 unspecified (inactive)
O=C(Nc1ccc2c(c1)[C@H]1C[C@@H](CC(=O)N3CCc4ccccc4C3)O[C@H](CO)[C@H]1O2)c1ccc2c(c1)OCO2 | 0.506 unspecified (inactive)
CN1C(=O)c2cc(NC(=O)Cc3cccs3)ccc2OC[C@@H]2O[C@@H](CC(=O)NCCc3ccncc3)CC[C@H]21 | 1.3 unspecified [at 23.5 µM] (inactive)
Cc1ccccc1-c1ccc([C@H]2[C@@H](CO)N3CCCCN(S(=O)(=O)Cc4ccccc4)C[C@@H]23)cc1 | 0.556 unspecified (inactive)
